Reference: the antibiotic and cytotoxicity screens of Wong et al. (2023)
Out of some 39,000 compounds screened, about 3,300 (8.5%) were called active. The full list was thinned out, with actives kept by preference.

test system: HepG2; experiment: cytotoxicity call (relative viability < 0.9); details: 10 µM

SMILES | cytotoxicity call
COC(=O)C1=C(C)NC(C)=C(C(=O)OC(C)(C)CN(C)CCC(c2ccccc2)c2ccccc2)[C@@H]1c1cccc([N+](=O)[O-])c1 | inactive
CCCC#Cc1cnc2c(c1)C(=O)N([C@@H](C)CO)C[C@H](C)[C@@H](CN(C)S(=O)(=O)c1cccc(OC)c1)O2 | inactive
COc1ccc(NC(=O)N(C)C[C@@H]2Oc3ccc(NC(=O)Cn4cnnn4)cc3C(=O)N([C@@H](C)CO)C[C@@H]2C)cc1 | inactive
C[C@@H]1CN([C@H](C)CO)C(=O)c2cc(NC(=O)C3CC3)ccc2O[C@H]1CN(C)C(=O)Nc1ccc2c(c1)OCO2 | inactive
COc1ccc(S(=O)(=O)N(C)C[C@H]2OCCCC[C@@H](C)Oc3ccc(NC(=O)Nc4ccc(F)cc4)cc3C(=O)N([C@@H](C)CO)C[C@@H]2C)cc1 | inactive
CC(C)Cn1c(N)cc(=O)n(C)c1=O | inactive
C[C@@H]1CCCCO[C@H](CN(C)Cc2ccc(C(F)(F)F)cc2)[C@H](C)CN([C@@H](C)CO)C(=O)c2cc(NC(=O)Cc3ccccc3)ccc2O1 | inactive
C[n+]1ccn(C[C@@]2(C)[C@H](C(=O)O)N3C(=O)C[C@H]3S2(=O)=O)n1 | inactive
C[C@H](CO)N1C[C@H](C)[C@@H](CN(C)C(=O)Nc2ccc(C(F)(F)F)cc2)Oc2ccc(NC(=O)Nc3ccc(F)cc3)cc2C1=O | active
O=C(C[C@@H]1CC[C@H]2[C@@H](COC[C@H](O)CN2C(=O)c2ccc3c(c2)OCO3)O1)NCCN1CCCCC1 | inactive
NC(=O)C1CCN(C(=O)c2ccc(NC3=N[C@H]4CS(=O)(=O)C[C@@H]4S3)cc2)CC1 | inactive
Cc1ccc(S(=O)(=O)Nc2cccc3c2O[C@H](CN(C)S(=O)(=O)c2c(C)noc2C)[C@@H](C)CN([C@H](C)CO)C3=O)cc1 | inactive
COc1ccc(S(=O)(=O)N(C)C[C@H]2Oc3ccc(NS(=O)(=O)c4ccccc4)cc3CC(=O)N([C@H](C)CO)C[C@@H]2C)cc1 | inactive
CC(C)c1cc(C(C)C)c(CC(=O)NS(=O)(=O)Oc2c(C(C)C)cccc2C(C)C)c(C(C)C)c1 | active
COc1ccccc1NC(=O)N(C)C[C@H]1Oc2ncc(C#CC(C)C)cc2C(=O)N([C@H](C)CO)C[C@H]1C | inactive
Cc1ccc(S(=O)(=O)N(C)C[C@H]2OCCCC[C@@H](C)Oc3ccc(NS(=O)(=O)c4ccc(Cl)cc4)cc3C(=O)N([C@H](C)CO)C[C@@H]2C)cc1 | inactive
C[C@H]1CCCCO[C@H](CN(C)S(=O)(=O)c2ccccc2)[C@@H](C)CN([C@@H](C)CO)C(=O)c2cc(NC(=O)Nc3ccc4c(c3)OCO4)ccc2O1 | active
C[C@H]1CCCCO[C@H](CN(C)Cc2ccc3c(c2)OCO3)[C@@H](C)CN([C@@H](C)CO)C(=O)c2cc(NC(=O)CCC(F)(F)F)ccc2O1 | inactive
C[C@@H]1CN([C@@H](C)CO)C(=O)c2cc(N(C)C)ccc2O[C@@H](C)CCCCO[C@H]1CN(C)C(=O)CCCN(C)C | inactive
C[C@H]1CN([C@@H](C)CO)S(=O)(=O)c2ccc(C#Cc3ccncc3)cc2O[C@H]1CN(C)C(=O)Nc1ccc2c(c1)OCO2 | active
COc1ccc(NC(=O)Nc2ccc3c(c2)C(=O)N([C@@H](C)CO)C[C@H](C)[C@H](CN(C)C(=O)C2CCCCC2)OCCCC[C@H](C)O3)cc1 | active
C[C@@H]1CN([C@H](C)CO)C(=O)c2cc(NC(=O)NC3CCCCC3)ccc2O[C@@H]1CN(C)Cc1ccc(C(=O)Nc2ccccc2N)cc1 | inactive

SMILES | cytotoxicity call
C[C@H]1CN([C@@H](C)CO)C(=O)c2cc(NC(=O)Nc3ccc4c(c3)OCO4)ccc2O[C@H]1CN(C)Cc1ccc(-c2ccccc2)cc1 | inactive
C[C@@H]1CN([C@@H](C)CO)C(=O)c2cc(NC(=O)Cc3ccccc3)ccc2O[C@@H](C)CCCCO[C@@H]1CN(C)Cc1ccc(C(F)(F)F)cc1 | inactive
C[C@H]1CN([C@@H](C)CO)C(=O)c2cc(NC(=O)Nc3ccc(C(F)(F)F)cc3)ccc2O[C@H]1CN(C)Cc1ccc(C(=O)Nc2ccccc2N)cc1 | inactive
C[C@H]1CN([C@@H](C)CO)S(=O)(=O)c2ccc(C#Cc3ccccc3)cc2O[C@H]1CN(C)C(=O)CN(C)C | active
NC(=O)N1Cc2nccn2C[C@H](Cn2cncn2)C1 | inactive
COc1cccc(S(=O)(=O)Nc2ccc3c(c2)[C@@H]2C[C@@H](CC(=O)NCc4ccccc4F)O[C@H](CO)[C@@H]2O3)c1 | inactive
C[C@@H]1CCCCO[C@@H](CN(C)Cc2ccc(Cl)c(Cl)c2)[C@H](C)CN([C@H](C)CO)C(=O)c2cc(NC(=O)CCC(F)(F)F)ccc2O1 | inactive
C[C@H](CO)N1C[C@H](C)[C@H](CN(C)Cc2ccc(-c3ccccc3)cc2)Oc2c(NC(=O)Nc3ccc4c(c3)OCO4)cccc2C1=O | inactive
C[C@@H]1CCCCO[C@@H](CN(C)C(=O)Cc2ccccc2)[C@@H](C)CN([C@@H](C)CO)C(=O)c2cc(NC(=O)Nc3ccc(F)cc3)ccc2O1 | inactive
CC1CCC2(OC1)OC1CC3C4CCC5CC(O)CCC5(C)C4CCC3(C)C1C2C (stereo not given) | inactive
C[C@H]1CN([C@@H](C)CO)C(=O)c2cc(C#Cc3ccccc3F)cnc2O[C@@H]1CN(C)C(=O)Cc1cccnc1 | inactive
C[C@@H]1CN([C@H](C)CO)C(=O)c2cc(NC(=O)NC3CCCCC3)ccc2O[C@@H](C)CCCCO[C@@H]1CN(C)C(=O)NC1CCCCC1 | inactive
C[C@@H]1CN([C@@H](C)CO)C(=O)c2cc(NC(=O)NC3CCCCC3)ccc2O[C@@H](C)CCCCO[C@H]1CN(C)Cc1ccc(C(F)(F)F)cc1 | active
NNC(=O)CCCCCCC(=O)NO | inactive
CN1C(=O)c2cc(NC(=O)Nc3ccccc3F)ccc2OC[C@@H]2O[C@H](CC(=O)NCc3ccc(-c4ccccc4)cc3)CC[C@@H]21 | inactive
C[C@@H]1CCCCO[C@@H](CN(C)C(=O)NC2CCCCC2)[C@H](C)CN([C@@H](C)CO)C(=O)c2cc(NS(=O)(=O)c3ccccc3)ccc2O1 | active
C[C@@H]1CN([C@H](C)CO)C(=O)c2cc(NS(=O)(=O)c3ccc(Cl)cc3)ccc2O[C@@H]1CN(C)Cc1ccc(-c2ccccc2)cc1 | active
O=C(/C=C/c1cccc(-c2cn(-c3cccc(C(=O)N4CCC5(CC4)C(=O)NCN5c4ccccc4)c3)nn2)c1)NO | inactive
C[C@@H]1CN([C@@H](C)CO)S(=O)(=O)c2ccc(C#Cc3ccncc3)cc2O[C@@H]1CN(C)S(=O)(=O)c1ccc(F)cc1 | active
Cc1ccccc1OC[C@@H](O)CO | inactive
Cc1noc(C)c1NC(=O)N(C)C[C@H]1OCCCC[C@@H](C)Oc2ccc(NS(=O)(=O)c3ccc(F)cc3)cc2C(=O)N([C@@H](C)CO)C[C@H]1C | inactive
C[C@H]1CN([C@@H](C)CO)C(=O)c2cccc(NS(=O)(=O)c3cccs3)c2O[C@H]1CN(C)Cc1ccc(Oc2ccccc2)cc1 | inactive

SMILES | cytotoxicity call
COc1ccc(S(=O)(=O)N(C)C[C@H]2Oc3ccc(NC(=O)Nc4cccc5ccccc45)cc3C(=O)N([C@H](C)CO)C[C@H]2C)cc1 | inactive
C[C@H](CO)N1C[C@H](C)[C@H](CN(C)C(=O)Cc2ccccn2)Oc2cc(-c3ccc(C(=O)N(C)C)cc3)ccc2S1(=O)=O | inactive
O=C(C[C@H]1CC[C@@H]2[C@H](COC[C@@H](O)CN2S(=O)(=O)c2ccccc2F)O1)NCc1ccccc1Cl | inactive
O=C(C[C@@H]1C[C@H]2c3cc(NS(=O)(=O)c4ccc(F)cc4)ccc3O[C@H]2[C@H](CO)O1)NC1CCCC1 | inactive
CCc1cccc(C)c1NC(C)=O | inactive
CC(C)NC(=O)Nc1ccc2c(c1)C(=O)N([C@H](C)CO)C[C@H](C)[C@H](CN(C)Cc1ccc(C(F)(F)F)cc1)OCCCC[C@@H](C)O2 | inactive
C[C@H]1CCCCO[C@H](CN(C)S(=O)(=O)c2ccccc2)[C@@H](C)CN([C@@H](C)CO)C(=O)c2cc(NC(=O)Nc3ccc(F)cc3)ccc2O1 | active
CN(C)CCCNC(=O)C[C@@H]1CC[C@@H]2[C@H](COc3ccc(NC(=O)c4ccc5c(c4)OCO5)cc3C(=O)N2C)O1 | inactive
Cc1[nH]c(=O)[nH]c(=O)c1S(=O)(=O)N1CCN(c2ccccc2)CC1 | inactive
CCC(=O)c1ccc(O)cc1 | inactive
C[C@@H]1CCCCO[C@@H](CN(C)C(=O)Nc2ccccc2)[C@@H](C)CN([C@@H](C)CO)C(=O)c2cc(NS(=O)(=O)c3ccccc3)ccc2O1 | inactive
C[C@@H]1CN([C@@H](C)CO)C(=O)Cc2cc(NC(=O)Nc3ccc(F)cc3)ccc2O[C@H]1CN(C)Cc1ccc(Oc2ccccc2)cc1 | active
C[C@@H]1CN([C@@H](C)CO)C(=O)CCCn2cc(nn2)CO[C@H]1CN(C)S(=O)(=O)c1ccc(Oc2ccccc2)nc1 | inactive
CC(C)NC(=O)Nc1ccc2c(c1)C(=O)N([C@H](C)CO)C[C@@H](C)[C@H](CN(C)S(=O)(=O)c1cn(C)cn1)OCCCC[C@H](C)O2 | inactive
Nc1no[n+]([O-])c1-c1ccccc1 | inactive
C[C@@H]1CN([C@H](C)CO)C(=O)CCCn2nncc2CO[C@H]1CN(C)S(=O)(=O)c1ccc(Cl)cc1 | inactive
COc1ccc(S(=O)(=O)N(C)C[C@H]2Oc3c(NC(=O)Nc4c(C)noc4C)cccc3C(=O)N([C@H](C)CO)C[C@@H]2C)cc1 | inactive
C[C@@H]1CN([C@@H](C)CO)C(=O)c2cc(NC(=O)c3ccncc3)ccc2O[C@@H]1CN(C)Cc1ccc(-c2ccccc2)cc1 | inactive
COc1ccc(S(=O)(=O)Nc2ccc3c(c2)C(=O)N([C@H](C)CO)C[C@@H](C)[C@H](CN(C)C(=O)Nc2cccc4ccccc24)OCCCC[C@@H](C)O3)cc1 | inactive
CN1C(=O)c2cc(NS(=O)(=O)c3cccc(F)c3)ccc2OC[C@H]2O[C@H](CC(=O)NCCN3CCCCC3)CC[C@H]21 | inactive
COc1ccc(S(=O)(=O)N(C)C[C@H]2Oc3c(NC(=O)Nc4cccc5ccccc45)cccc3C(=O)N([C@@H](C)CO)C[C@@H]2C)cc1 | active
